Records with an inconclusive call do not appear. The source made the active and inactive calls. Calls follow the shape of the dose curve; as a rule, active = well fitted cell-killing curve with a large enough effect in the repeat runs; inconclusive = weak or mixed curves, or effect the other way; inactive = flat fitted curve, though single readings scatter.
% is scaled to controls: 0 for no effect and ±100 for the full control effect.

A short description of this assay: Caspase-3/7 induction in HepG2 cells by small molecules, qHTS cell viability counter screen (AID 1346981). Also: nearly all actives have a fitted effect of over 30% in size. As to conditions: CellTiter-Fluor fluorescence, 17 h; series mostly up to 92.4 µM; activity change, negative = cytotoxicity: at the top concentration. The text has this: U.S. Tox21 Program National Center for Advancing Translational Sciences [NCATS] NIH Chemical Genomics Center [NCGC] U.S. Environmental Protection Agency [EPA] National Institutes of Environmental Health Sciences [NIEHS] National Toxicology Program [NTP] U.S. Food and Drug Administration [FDA] Tox21 Assay Overview: Apoptosis is a process of programmed cell death and plays a central role in the development of multicellular organisms. It is a highly regulated process and induces cell death by activating caspases, which are the members of cysteine aspartic acid-specific protease (caspase) family. Caspases involved in apoptosis are classified by their mechanism of action as initiator caspases (caspase-2, -8, -9 and -10) and executioner caspases (caspase-3, -6, and -7). Inhibition of apoptosis results in number of cancers, autoimmune diseases, inflammatory diseases and viral infection. To identify small molecule compounds that induce apoptosis, a homogeneous, luminescent Caspase-Glo 3/7 assay was used. Wild type HepG2 cells were used to screen Tox21 libraries for identifying caspase-3/7 activity inducers. Also cytotoxicity of the compounds was tested in parallel by measuring the cell viability using CellTiter-Fluor assay system in the same wells.
Tox21 Assay Protocol Summary: HepG2 cells were dispensed at 2,000 per well in 5uL of culture medium into white solid bottom 1536-well plates (Corning Life Sciences, Corning, NY) using a Multidrop Combi (Thermo Scientific, Waltham, MA) dispenser. The assay plates were incubated at 37 C and 5% CO2 for 5hr, and then 23nL of compounds dissolved in DMSO and positive control were transferred using a Pintool station ([…], San Diego, CA). The assay plates were incubated at 37C and 5% CO2 for 17hr. For cytotoxicity read, after 16hr incubation at 37C, 1uL CellTiter-Fluor reagent (Promega Corporation, Madison, WI) was added to each well of the assay plates using Flying Reagent Dispenser (FRD, Aurora Discovery, San Diego, CA). After 1hr incubation at 37C and 5% CO2, the fluorescence signal was quantified using a ViewLux plate reader (PerkinElmer, Shelton, CT).
In general terms: Quantitative high-throughput screening tests each substance at several concentrations.
Take `C=C(C)C1CCC(C)(O)CC1` (stereo not given): the “activity change, negative = cytotoxicity” value was 0.787% (inactive).
On to `Cc1cccc(C)c1OCC(C)N` (stereo not given), for which the “activity change, negative = cytotoxicity” value was 2.24% [at 42.5 µM] (inactive).
In the case of `CC1=C(C(=O)O)N2C(=O)[C@@H](NC(=O)[C@H](N)c3ccc(O)cc3)[C@H]2SC1` it was 6.34% [at 42.5 µM] (inactive); in that of `CC(C)CC(=O)O`, 4.22% (inactive); in that of `Brc1ccc(-c2ccccc2)cc1`, -0.0125% (inactive).
For `CC(C)(C)NC(N)=O`, the “activity change, negative = cytotoxicity” value was 3.18% (inactive).
With `Cc1ccsc1/C=C/C1=NCCCN1C` the figure was -1.25% [at 42.5 µM] (inactive).
Regarding `O=C(O)Cc1cn(-c2ccccc2)nc1-c1ccc(Cl)cc1`, the “activity change, negative = cytotoxicity” value was -11.5% [at 42.5 µM] (inactive).
In the case of `COc1ccc(-c2cc(=O)c3c(O)cc(O[C@@H]4O[C@H](CO[C@@H]5O[C@@H](C)[C@H](O)[C@@H](O)[C@H]5O)[C@@H](O)[C@H](O)[C@H]4O)cc3o2)cc1O` it was -1.98% [at 42.5 µM] (inactive); in that of `CCOC(=O)CC(=O)c1ccccc1`, -1.09% (inactive).
`CCOc1cc(NC(C)=O)ccc1C(=O)OC`: the “activity change, negative = cytotoxicity” value is 1.49% [at 42.5 µM] (inactive).
With `OCCC(F)(F)C(F)(F)C(F)(F)C(F)(F)C(F)(F)C(F)(F)C(F)(F)C(F)(F)F` the figure was 0.148% (inactive); with `O=C1c2ccccc2C(=O)C1c1ccccc1`, -1.81% [at 42.5 µM] (inactive); with `Nc1cccc(O)c1`, -4.14% (inactive).
With `CCCOC(OCCC)OCCC`, the “activity change, negative = cytotoxicity” value is -4.87% (inactive).
In the case of `O=C(O)c1ccc(Cl)cc1Cl`, the “activity change, negative = cytotoxicity” value is 4.77% (inactive).
With `O=C(CS(=O)Cc1ccco1)NC/C=C\COc1cc(CN2CCCCC2)ccn1` (stereo not given), the “activity change, negative = cytotoxicity” value was -1.18% [at 42.5 µM] (inactive).
`C=C1CC/C=C(\C)CC[C@@H]2[C@@H]1CC2(C)C`: the “activity change, negative = cytotoxicity” value is -1.31% (inactive).
With `N[C@@H](CCC(=O)N[C@@H](CS)C(=O)NCC(=O)O)C(=O)O` the figure was -0.0408% [at 19 µM] (inactive).
With `CC(=O)NCCCCCC(=O)O` the figure was -0.74% [at 42.5 µM] (inactive); with `Oc1cn2c(n1)Nc1ccc(Cl)c(Cl)c1C2`, 6.29% [at 19 µM] (inactive).
Regarding `NCCN1CCOCC1`, the “activity change, negative = cytotoxicity” value is 0.443% (inactive).
With `O=C(CCN1CCN(CCO)CC1)N1c2ccccc2Sc2ccc(C(F)(F)F)cc21` the figure was -7.63% [at 42.5 µM] (inactive); with `Cc1ccccc1N=O`, 0.674% (inactive).
Turning to `CC1COc2ccccc2N1` (stereo not given), the “activity change, negative = cytotoxicity” value is -0.398% (inactive).
With `O=C1c2cccc3c2[C@H](CCC3)CN1[C@@H]1CN2CCC1CC2` the figure was -9.32% [at 42.5 µM] (inactive); with `COc1ccc2c(c1)C(=O)N(CCc1ccc(S(=O)(=O)NC(=O)NC3CCCCC3)cc1)C(=O)C2(C)C`, -3.04% [at 42.5 µM] (inactive).
With `CCCOC(=O)C(C)O` (stereo not given) the figure was 9.87% (inactive); with `CNS(=O)(=O)CCc1ccc2[nH]cc(C3CCN(C)CC3)c2c1`, 0.593% [at 42.5 µM] (inactive); with `C[Si](C)=O`, 6.01% [at 8.39 µM] (inactive).
With `C=C(C)C(=O)OCC(C)(C)COC(=O)C(=C)C`, the “activity change, negative = cytotoxicity” value is 0.738% (inactive).
As to `CC(C)(C)c1n[nH]c(=S)n(N)c1=O`, the “activity change, negative = cytotoxicity” value is 7.17% (inactive).
Take `O=C(OCC1(COC(=O)c2cccnc2)CCCC(COC(=O)c2cccnc2)(COC(=O)c2cccnc2)C1O)c1cccnc1`: the “activity change, negative = cytotoxicity” value is -0.121% [at 42.5 µM] (inactive).
With `O=C(NCCc1c[nH]c2ccccc12)c1cccnc1` the figure was 8.13% [at 42.5 µM] (inactive).
In the case of `N#Cc1ccc(C(=O)O)cc1` it was 8.62% (inactive); in that of `C=COCCOCCOCCOC=C`, -0.264% (inactive); in that of `Oc1ccccc1-c1nnco1`, 7.33% [at 42.5 µM] (inactive).
With `Cc1cccc2nccnc12` the figure was -0.259% (inactive); with `CCCCCCCCCC(C)=O`, -2.56% (inactive); with `COc1ccc(OC)c(Cl)c1`, 1.45% (inactive).

Values taken from PubChem BioAssay (Tox21).
